The target of test [1] is Glucocorticoid receptor (Homo sapiens) (UniProt P04150). The test is described as follows: ATG_GR_TRANS: Attagene TRANS-FACTORIAL HepG2 Assay for human Glucocorticoid Receptor (GR) (AID 2282978; active means hit-call score of the fitted dose curve at least 0.9, where 1 is the maximum;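 further: activators score as hits since higher reporter transcript over DMSO is fitted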). The settings on record: HepG2 Attagene TRANS GR reporter, mRNA transcription. In outline: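 In this trans-factorial format, exogenous NR-GAL4 chimeric proteins in transfected HepG2 cells regulate GAL4-UAS reporter transcription. After 24 h treatment, reporter mRNA induction relative to DMSO is read by RT-PCR and capillary electrophoresis.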

The target in test [2] is Bile acid receptor (Homo sapiens) (UniProt Q96RI1). The test is described as follows: ATG_FXR_TRANS: Attagene TRANS-FACTORIAL HepG2 Assay for Farnesoid X Receptor (FXR) (AID 2282979; active means hit-call score of the fitted dose curve at least 0.9, where 1 is the maximum;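 further: hits raise reporter mRNA above DMSO so AC50 marks FXR activation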). The settings on record: HepG2 Attagene TRANS FXR-GAL4 reporter transcription. The method, boiled down:
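HepG2 cells transiently transfected with reporter constructs in which a chimeric FXR-GAL4 protein drives a GAL4-UAS reporter; 24 h compound exposure. Reporter mRNA measured by RT-PCR, FAM labelling, HpaI digestion and capillary electrophoresis; gain-of-signal versus DMSO.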

Test [3] deals with Hepatocyte nuclear factor 4-alpha (Homo sapiens) (UniProt P41235). The test is described as follows: ATG_HNF4a_TRANS: Attagene TRANS-FACTORIAL HepG2 Assay for human Hepatocyte Nuclear Factor 4 alpha (HNF4a) (AID 2282982; active means hit-call score of the fitted dose curve at least 0.9, where 1 is the maximum). The settings on record: HepG2 HNF4a transactivation reporter, mRNA readout. In outline: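 Cells used were human HepG2, transiently carrying GAL4-UAS reporter units read out against exogenous NR-GAL4 chimeras. Reporter transcript levels after 24 h dosing were quantified by fluorescent RT-PCR and capillary electrophoresis.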

The nature of test [4]: ATG_M_06_TRANS: Attagene TRANS-FACTORIAL HepG2 Assay for M06 Transcription Factor (Internal Marker) (AID 2282983; active means hit-call score of the fitted dose curve at least 0.9, where 1 is the maximum). The settings on record: HepG2 Attagene TRANS M06 internal marker reporter. In outline: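 HepG2 cells transiently transfected with multiplexed GAL4-UAS reporter transcription units; after 24 h compound exposure, reporter mRNA measured by RT-PCR, FAM-labelled primer extension, HpaI digestion and capillary electrophoresis. Gain-of-signal fitted versus DMSO baseline; background control readout.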

Test [5] is described as follows: ATG_M_32_TRANS: Attagene TRANS-FACTORIAL HepG2 Assay for M32 Transcription Factor (Internal Marker) (AID 2282984; active means hit-call score of the fitted dose curve at least 0.9, where 1 is the maximum). The settings on record: HepG2 Attagene TRANS M32 internal marker reporter. The method, boiled down:
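Human hepatoma HepG2, transient MRTU transfection, 24 h treatment. RNA → RT-PCR → fluorescent primer extension → HpaI digest (2 h, 37 C) → CE. Positive-direction fit vs DMSO.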

In test [6] the target is Transcriptional activator Myb (Homo sapiens) (UniProt P10242). The test is described as follows: ATG_Myb_CIS: Attagene CIS-FACTORIAL HepG2 Assay for human Myeloblastosis (Myb) Proto-Oncogene Transcription Factor (AID 2282986). The settings on record: HepG2 Attagene CIS-FACTORIAL Myb reporter transcription; actives raise or lower the signal. The method, boiled down: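 Steps: transfect HepG2 with cis-regulated reporter units; dose with chemical for 24 h; isolate RNA, reverse-transcribe, PCR-amplify and FAM-label reporter sequences; digest with HpaI; resolve by capillary electrophoresis. Activity fitted in both directions relative to DMSO.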

For test [7], the target named is Nuclear respiratory factor 1 (Homo sapiens) (UniProt Q16656). The test is described as follows: ATG_NRF1_CIS: Attagene CIS-FACTORIAL HepG2 Assay for human Nuclear Respiratory Factor 1 (NRF1) Orphan Gene (AID 2282987). Particulars: HepG2 NRF1 cis-element reporter, Attagene multiplex; actives raise or lower the signal. The method, boiled down:
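Fluorescence intensity of labelled reporter cDNA fragments, resolved by capillary electrophoresis, served as readout for NRF1 cis-element activity. Transiently transfected HepG2 cells were dosed for 24 hours; activity in either direction was fitted against DMSO negative control.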

Test [8] in a line: ATG_NFI_CIS: Attagene CIS-FACTORIAL HepG2 Assay for human Nuclear Factor I (NFI) (AID 2282989). Particulars: HepG2 cis-regulatory reporter, NFI response element transcription; actives raise or lower the signal. The method, boiled down:
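Endogenous TF activity in HepG2 cells transiently transfected with cis-element-driven multiplexed reporter units, read 24 h after dosing. Reporter mRNA quantified by RT-PCR, 6-FAM labelling, HpaI digestion and capillary electrophoresis; bidirectional fit versus DMSO.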

Test [9] addresses Myc proto-oncogene protein (Homo sapiens) (UniProt P01106). The test is described as follows: ATG_Myc_CIS: Attagene CIS-FACTORIAL HepG2 Assay for human Myelocytomatosis (Myc) Proto-Oncogene Transcription Factor (AID 2282990). Particulars: HepG2, Attagene cis-reporter transcription factor activity; actives raise or lower the signal. The method, boiled down: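 HepG2 cells transiently transfected with multiple cis-promoter-driven reporter transcription units, so endogenous TF activity is read. After 24 h compound exposure, reporter mRNA was quantified by RT-PCR, 6-FAM labelling, HpaI digestion and capillary electrophoresis; bidirectional fit versus DMSO.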

The nature of test [10]: ATG_NF_kB_CIS: Attagene CIS-FACTORIAL HepG2 Assay for human Nuclear Factor Kappa B (NF-kB) (AID 2282991). Particulars: HepG2 Attagene cis-factorial NF-kB reporter mRNA; actives raise or lower the signal. The method, boiled down:
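Endogenous transcription factor activity in HepG2 was captured via cis-regulated reporter constructs; after 24 h dosing, reporter mRNA was reverse-transcribed, amplified, fluorescently labelled and sized by capillary electrophoresis, with activity fitted bidirectionally relative to DMSO.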

The nature of test [11]: ATG_NRF2_ARE_CIS: Attagene CIS-FACTORIAL HepG2 Assay for human Nuclear Factor Erythroid 2 Related Factor 2 (NFR2) response to Antioxidant Response Elements (ARE) (AID 2282992).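 On AC50: reporter mRNA level measured by RT-PCR and capillary electrophoresis fluorescence.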 The settings on record: HepG2 Attagene ARE/NRF2 reporter, transcription factor activity; actives raise or lower the signal. In outline:
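HepG2 cells transiently transfected with multiplexed cis-element reporter constructs, 24 h after chemical dosing; reporter mRNA quantified by RT-PCR, fluorescent primer extension, HpaI digestion and capillary electrophoresis. Bidirectional fit relative to DMSO.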

Test [12] can be described thus: ATG_Oct_MLP_CIS: Attagene CIS-FACTORIAL HepG2 Assay for human Octamer-Binding Transcription Factor (Oct) (AID 2282993). Particulars: HepG2 Attagene cis-factorial Oct reporter, mRNA; actives raise or lower the signal. The method, boiled down: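 HepG2 cells transiently transfected with cis-element-driven reporter transcription units (endogenous TF activity); 24 h compound exposure. Reporter mRNA quantified by RT-PCR, 6-FAM labelling, HpaI digestion and capillary electrophoresis; bidirectional fit versus DMSO baseline.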

The nature of test [13]: BSK_3C_TissueFactor: BioMAP Diversity Plus: 3C Assay for Tissue Factor Biomarker Activity (AID 2282997). The settings on record: BioMAP 3C HUVEC, tissue factor biomarker readout; actives raise or lower the signal. In outline:
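Primary human umbilical vein endothelial cells in the 3C system were exposed to test chemical for 24 h, then Tissue Factor measured by ELISA. Activity was fitted bidirectionally against DMSO as negative control and baseline.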

The nature of test [14]: BSK_3C_uPAR: BioMAP Diversity Plus: 3C Assay for Urokinase-type plasminogen activator receptor (uPAR) Biomarker Activity (AID 2282998). The settings on record: BioMAP 3C HUVEC, uPAR biomarker ELISA; actives raise or lower the signal. In outline:
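Primary human umbilical vein endothelial cells, 3C system; surface uPAR measured by ELISA 24 h after dosing. Cytotoxicity via SRB total protein in parallel cultures; bidirectional fit against DMSO.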

Test [15] is described as follows: BSK_3C_VCAM1: BioMAP Diversity Plus: 3C Assay for Vascular cell adhesion molecule 1 (VCAM1) Biomarker Activity (AID 2282999). The settings on record: BioMAP 3C HUVEC, VCAM1 ELISA, cytokine-stimulated; actives raise or lower the signal. In outline: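 Human umbilical vein endothelial cells were dosed with compound for 24 h, after which cell-surface VCAM-1 was quantified by ELISA. Bidirectional curve fitting used DMSO as negative control and activity baseline.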

A short description of test [16]: BSK_4H_Eotaxin3: BioMAP Diversity Plus: 4H Assay for Eotaxin 3 Biomarker Activity (AID 2283000).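 Further: CCL26 protein level quantified by ELISA in parallel with SRB cytotoxicity check.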 Particulars: primary human endothelial cells (HUVEC); actives raise or lower the signal. The method, boiled down: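 HUVEC, 24 h post-dose, ELISA for Eotaxin-3/CCL26. Gain or loss of signal fitted bidirectionally vs DMSO baseline.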
Test [17] concerns the target Oxysterols receptor LXR-alpha (Homo sapiens) (UniProt Q13133). The test is described as follows: ATG_LXRa_TRANS: Attagene TRANS-FACTORIAL HepG2 Assay for human Liver X Receptor alpha (LXRa) (AID 2282980; active means hit-call score of the fitted dose curve at least 0.9, where 1 is the maximum). The settings on record: HepG2 Attagene TRANS reporter, LXRa transactivation. In outline: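 HepG2 cells were transiently transfected with multiplexed reporter units driven by chimeric LXRa–GAL4 fusion proteins, then dosed for 24 h. Reporter mRNA was quantified by RT-PCR, fluorescent labelling and capillary electrophoresis; gain of signal fitted against DMSO baseline.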

For test [18], the target named is Cellular tumor antigen p53 (Homo sapiens) (UniProt P04637). The test is described as follows: ATG_p53_CIS: Attagene CIS-FACTORIAL HepG2 Assay for human p53 Transcription Factor (AID 2282994). Particulars: HepG2 p53 cis-element reporter, Attagene mRNA; actives raise or lower the signal. The method, boiled down: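 HepG2 cells transiently transfected with cis-regulated multiple reporter transcription units, dosed 24 h. Reporter mRNA measured by RT-PCR, 6-FAM primer extension, HpaI digestion and capillary electrophoresis; bidirectional fit relative to DMSO.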

For test [19], the target named is Nuclear receptor subfamily 4 group A member 2 (Homo sapiens) (UniProt P43354). The test is described as follows: ATG_NURR1_TRANS: Attagene TRANS-FACTORIAL HepG2 Assay for human Nuclear Receptor Related Protein 1 (NURR1) (AID 2282985; active means hit-call score of the fitted dose curve at least 0.9, where 1 is the maximum). Particulars: HepG2 Attagene TRANS reporter, mRNA readout. In outline:
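After 24 h chemical dosing, total RNA from transiently transfected HepG2 cells was reverse-transcribed and reporter cDNA PCR-amplified, FAM-labelled and analysed by capillary electrophoresis. Activity fitted in positive direction, DMSO as negative control.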

Here are results for 8 molecules from PubChem BioAssay (EPA / NIEHS).

Results filed as inconclusive are left out. Active and inactive are the calls of the source. How the source made its calls, unless noted: active means hit-call score of the fitted dose curve at least 0.9, where 1 is the maximum; inactive means score below 0.9.

Hepatocyte nuclear factor 4-alpha (Homo sapiens), sequence (P41235 whole entry, looked up, the tested form may be a part): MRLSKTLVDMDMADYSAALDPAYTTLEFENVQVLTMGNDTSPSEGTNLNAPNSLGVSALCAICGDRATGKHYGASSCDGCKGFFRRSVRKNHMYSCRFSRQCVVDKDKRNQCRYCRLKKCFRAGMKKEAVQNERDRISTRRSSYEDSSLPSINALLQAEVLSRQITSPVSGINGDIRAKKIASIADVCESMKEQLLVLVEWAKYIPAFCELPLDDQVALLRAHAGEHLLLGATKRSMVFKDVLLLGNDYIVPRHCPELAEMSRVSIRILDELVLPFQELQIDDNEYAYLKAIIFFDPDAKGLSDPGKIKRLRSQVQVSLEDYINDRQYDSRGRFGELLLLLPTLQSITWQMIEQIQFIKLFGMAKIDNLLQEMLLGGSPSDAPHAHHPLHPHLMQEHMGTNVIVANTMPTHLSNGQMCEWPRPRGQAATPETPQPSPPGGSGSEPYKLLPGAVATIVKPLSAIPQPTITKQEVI
Oxysterols receptor LXR-alpha (Homo sapiens), sequence (Q13133 whole entry, looked up, the tested form may be a part): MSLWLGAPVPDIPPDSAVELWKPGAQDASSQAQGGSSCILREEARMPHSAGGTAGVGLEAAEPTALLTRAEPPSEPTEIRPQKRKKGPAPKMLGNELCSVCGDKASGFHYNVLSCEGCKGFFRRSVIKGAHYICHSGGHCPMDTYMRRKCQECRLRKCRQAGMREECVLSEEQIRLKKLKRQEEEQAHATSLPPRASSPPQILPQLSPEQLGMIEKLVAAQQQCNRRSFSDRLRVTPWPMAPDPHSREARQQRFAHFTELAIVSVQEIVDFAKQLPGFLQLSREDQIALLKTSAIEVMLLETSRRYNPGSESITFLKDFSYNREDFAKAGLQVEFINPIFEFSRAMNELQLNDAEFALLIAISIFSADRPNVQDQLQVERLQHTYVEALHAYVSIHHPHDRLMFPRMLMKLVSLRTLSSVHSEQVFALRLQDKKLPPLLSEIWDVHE
Transcriptional activator Myb (Homo sapiens), sequence (P10242 whole entry, looked up): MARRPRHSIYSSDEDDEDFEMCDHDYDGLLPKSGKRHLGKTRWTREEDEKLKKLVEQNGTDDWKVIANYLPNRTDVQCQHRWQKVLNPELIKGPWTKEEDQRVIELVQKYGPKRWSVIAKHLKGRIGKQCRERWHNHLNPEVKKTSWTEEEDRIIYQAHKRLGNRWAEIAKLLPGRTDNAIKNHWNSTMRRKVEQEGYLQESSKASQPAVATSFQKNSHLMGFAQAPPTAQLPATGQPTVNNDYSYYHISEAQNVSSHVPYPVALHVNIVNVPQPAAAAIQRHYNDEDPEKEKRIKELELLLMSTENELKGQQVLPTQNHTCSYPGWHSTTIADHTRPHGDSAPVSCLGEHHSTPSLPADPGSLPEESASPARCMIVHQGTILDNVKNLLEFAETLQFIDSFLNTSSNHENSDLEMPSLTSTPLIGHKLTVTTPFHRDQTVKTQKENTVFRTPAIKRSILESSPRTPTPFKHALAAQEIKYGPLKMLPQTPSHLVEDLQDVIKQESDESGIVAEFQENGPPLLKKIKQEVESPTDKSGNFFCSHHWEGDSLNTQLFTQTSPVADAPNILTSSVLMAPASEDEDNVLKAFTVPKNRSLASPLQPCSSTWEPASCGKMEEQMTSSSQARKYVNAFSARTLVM
Cellular tumor antigen p53 (Homo sapiens), sequence (P04637 whole entry, looked up): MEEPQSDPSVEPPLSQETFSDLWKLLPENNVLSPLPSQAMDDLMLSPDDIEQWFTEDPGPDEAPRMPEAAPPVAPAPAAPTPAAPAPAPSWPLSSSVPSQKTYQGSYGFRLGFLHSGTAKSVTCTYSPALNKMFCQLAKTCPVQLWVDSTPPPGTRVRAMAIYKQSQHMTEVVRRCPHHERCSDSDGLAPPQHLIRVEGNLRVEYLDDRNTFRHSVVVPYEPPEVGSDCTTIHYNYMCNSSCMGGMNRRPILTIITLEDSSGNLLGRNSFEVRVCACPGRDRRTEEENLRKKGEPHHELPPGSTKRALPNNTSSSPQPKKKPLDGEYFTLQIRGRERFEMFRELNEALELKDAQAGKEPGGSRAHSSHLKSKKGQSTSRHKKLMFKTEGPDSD
Bile acid receptor (Homo sapiens), sequence (Q96RI1 whole entry, looked up, the tested form may be a part): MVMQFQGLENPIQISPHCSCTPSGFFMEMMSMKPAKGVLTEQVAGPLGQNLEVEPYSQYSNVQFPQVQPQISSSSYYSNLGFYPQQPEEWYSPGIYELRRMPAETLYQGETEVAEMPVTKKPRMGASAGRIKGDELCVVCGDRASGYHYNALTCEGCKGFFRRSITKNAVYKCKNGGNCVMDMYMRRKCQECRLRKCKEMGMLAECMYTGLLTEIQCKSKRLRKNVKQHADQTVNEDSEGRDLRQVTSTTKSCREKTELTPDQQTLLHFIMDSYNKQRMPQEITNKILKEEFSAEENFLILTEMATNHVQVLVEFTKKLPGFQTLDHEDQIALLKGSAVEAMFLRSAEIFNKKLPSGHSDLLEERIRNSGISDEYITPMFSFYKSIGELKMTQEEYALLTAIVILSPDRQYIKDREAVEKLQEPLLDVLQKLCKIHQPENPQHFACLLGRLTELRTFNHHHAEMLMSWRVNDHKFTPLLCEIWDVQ
Nuclear respiratory factor 1 (Homo sapiens), sequence (Q16656 whole entry, looked up, the tested form may be a part): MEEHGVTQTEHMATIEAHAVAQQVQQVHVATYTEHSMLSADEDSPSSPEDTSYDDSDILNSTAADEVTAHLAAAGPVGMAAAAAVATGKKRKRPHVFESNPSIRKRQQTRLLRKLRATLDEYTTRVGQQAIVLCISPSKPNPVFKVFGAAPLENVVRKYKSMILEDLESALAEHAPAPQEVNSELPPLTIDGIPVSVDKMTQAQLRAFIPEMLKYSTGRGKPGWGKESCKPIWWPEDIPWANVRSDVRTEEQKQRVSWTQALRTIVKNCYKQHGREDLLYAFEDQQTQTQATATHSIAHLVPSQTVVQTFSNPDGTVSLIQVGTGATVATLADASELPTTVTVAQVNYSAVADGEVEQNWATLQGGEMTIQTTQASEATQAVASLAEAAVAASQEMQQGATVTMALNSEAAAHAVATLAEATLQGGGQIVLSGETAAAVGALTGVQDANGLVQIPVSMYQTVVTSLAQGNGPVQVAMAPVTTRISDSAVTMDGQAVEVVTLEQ
Myc proto-oncogene protein (Homo sapiens), sequence (P01106 whole entry, looked up): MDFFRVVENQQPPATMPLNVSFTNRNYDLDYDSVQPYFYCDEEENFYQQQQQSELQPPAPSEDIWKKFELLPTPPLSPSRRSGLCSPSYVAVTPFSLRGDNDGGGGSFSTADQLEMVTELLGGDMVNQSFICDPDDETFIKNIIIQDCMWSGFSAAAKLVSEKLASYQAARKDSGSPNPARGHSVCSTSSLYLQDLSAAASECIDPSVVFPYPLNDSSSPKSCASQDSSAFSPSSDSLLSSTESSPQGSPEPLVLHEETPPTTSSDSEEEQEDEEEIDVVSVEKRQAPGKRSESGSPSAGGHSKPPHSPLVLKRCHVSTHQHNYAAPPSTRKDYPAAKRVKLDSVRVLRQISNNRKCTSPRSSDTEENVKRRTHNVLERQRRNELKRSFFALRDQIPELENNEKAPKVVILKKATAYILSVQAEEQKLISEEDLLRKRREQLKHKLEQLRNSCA
Glucocorticoid receptor (Homo sapiens), sequence (P04150 whole entry, looked up, the tested form may be a part): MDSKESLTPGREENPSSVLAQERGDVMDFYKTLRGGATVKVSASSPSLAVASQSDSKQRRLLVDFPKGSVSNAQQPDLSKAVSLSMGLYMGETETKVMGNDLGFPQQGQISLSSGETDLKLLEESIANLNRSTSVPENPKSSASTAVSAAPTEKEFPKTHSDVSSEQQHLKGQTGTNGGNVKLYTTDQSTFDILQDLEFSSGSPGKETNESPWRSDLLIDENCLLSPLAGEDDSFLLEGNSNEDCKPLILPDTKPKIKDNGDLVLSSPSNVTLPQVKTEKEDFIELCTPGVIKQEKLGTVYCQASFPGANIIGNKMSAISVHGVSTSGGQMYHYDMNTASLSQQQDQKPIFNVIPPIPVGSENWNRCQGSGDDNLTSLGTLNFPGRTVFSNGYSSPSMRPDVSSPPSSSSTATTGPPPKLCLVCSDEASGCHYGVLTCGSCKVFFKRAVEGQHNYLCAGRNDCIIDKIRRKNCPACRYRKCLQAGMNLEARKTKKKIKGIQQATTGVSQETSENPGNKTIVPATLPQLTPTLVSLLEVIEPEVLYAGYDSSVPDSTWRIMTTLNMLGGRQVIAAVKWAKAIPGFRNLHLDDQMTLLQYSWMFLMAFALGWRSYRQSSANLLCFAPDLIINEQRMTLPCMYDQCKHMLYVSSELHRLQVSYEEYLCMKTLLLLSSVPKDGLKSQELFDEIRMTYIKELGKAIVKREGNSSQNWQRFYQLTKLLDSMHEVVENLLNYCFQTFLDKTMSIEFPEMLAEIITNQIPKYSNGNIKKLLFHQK
Nuclear receptor subfamily 4 group A member 2 (Homo sapiens), sequence (P43354 whole entry, looked up): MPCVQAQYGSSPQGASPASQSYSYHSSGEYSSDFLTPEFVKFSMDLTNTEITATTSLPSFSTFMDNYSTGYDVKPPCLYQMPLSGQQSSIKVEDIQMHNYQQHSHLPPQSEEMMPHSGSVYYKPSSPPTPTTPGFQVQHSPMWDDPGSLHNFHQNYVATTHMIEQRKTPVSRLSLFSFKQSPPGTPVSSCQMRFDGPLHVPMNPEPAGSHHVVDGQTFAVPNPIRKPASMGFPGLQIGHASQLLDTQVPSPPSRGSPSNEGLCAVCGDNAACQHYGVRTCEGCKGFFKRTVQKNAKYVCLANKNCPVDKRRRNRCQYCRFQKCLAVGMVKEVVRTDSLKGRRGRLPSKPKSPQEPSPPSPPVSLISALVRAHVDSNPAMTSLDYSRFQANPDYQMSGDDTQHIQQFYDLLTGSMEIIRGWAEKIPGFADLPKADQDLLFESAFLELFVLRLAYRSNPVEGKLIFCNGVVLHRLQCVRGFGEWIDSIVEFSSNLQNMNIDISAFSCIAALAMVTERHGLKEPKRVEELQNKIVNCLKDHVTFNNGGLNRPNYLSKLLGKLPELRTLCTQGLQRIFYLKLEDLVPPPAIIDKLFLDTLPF

For `CCNc1nc(Cl)nc(NC(C)(C)C)n1`, the molecule was classed as inactive in [1], in test [2], in test [3], in [4], in [5] and in test [6]. Further, the molecule was called inactive in [7], in [8], in test [9], in test [10], in test [11] and in test [12]. The result in [13], in test [14], in [15] and in test [16] was inactive.
In the case of `CCOC(=O)c1ccccc1N`, the outcome in [1], in test [2], in test [17], in test [4], in test [5] and in test [6] was inactive. The molecule was classed as inactive in test [7], in test [8], in test [9], in test [11] and in test [12].
Take `Oc1ccccc1Br`: the outcome in test [1], in [2], in test [3], in test [4], in test [6] and in test [7] was inactive. For the same molecule, the result in test [8], in test [9], in test [10], in test [11], in test [12] and in test [18] was inactive.
A word on the AC50: it is the midpoint of the concentration-response curve, whichever way the signal moves. Take `Clc1ccc(Oc2ccccc2)cc1`: the outcome in [1], in [2], in test [4], in [5], in [19] and in test [6] was inactive. Also, the call in test [7], in test [8], in [9], in [10], in test [12] and in [18] was inactive. Also, in test [11], the concentration at half-maximal activity (AC50) was 177 µM (active).
Take `CC(C)(C)OOC(C)(C)C`: the outcome in test [1], in [2], in [17], in test [4], in test [19] and in test [6] was inactive. Besides, the molecule was classed as inactive in [7], in test [8], in test [9], in test [10], in [11] and in test [12]. Also, the molecule was classed as inactive in test [18], in test [13], in test [14] and in test [15].
In the case of `OCC(F)(F)OC(F)(F)C(F)(F)OC(F)(F)C(F)(F)OC(F)(F)CO`, the result in [1], in test [2], in test [17], in [3], in [4] and in test [19] was inactive. Further, the call in test [6], in test [7], in test [8], in test [9], in test [10] and in test [12] was inactive. For the same molecule, the outcome in [13], in [14], in test [15] and in test [16] was inactive. In addition, the half-maximal activity concentration (AC50) in [11] is 33.2 µM (active); in [18] it was 29.8 µM (active).
`CC(C)(C)N(NC(=O)c1ccc(Cl)cc1)C(=O)c1ccccc1`: the molecule was classed as inactive in test [1], in test [2], in test [17], in test [4], in [19] and in test [6]. The result in test [7], in test [8], in test [9], in [11] and in [12] was inactive.
Turning to `O=C(O)C(F)(F)OC(F)(F)C(F)(F)OC(F)(F)F`, the call in test [1], in [2], in test [17], in test [3], in test [4] and in test [5] was inactive. Besides, the result in [6], in test [7], in [8], in test [9], in test [10] and in test [11] was inactive. The outcome in [12], in test [18], in test [14], in [15] and in [16] was inactive.
